Results: PubChem BioAssay
Records with an inconclusive call do not appear. For part of these data: Entries with a potency or affinity are not part of this list. The source made the active and inactive calls.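 Rule for the calls, unless noted: active = luciferase signal above three times the same-plate solvent-only control wells; inactive = the rest.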

Columns and labels:
[1] = biological target: Mitogen-activated protein kinase 7 (Homo sapiens) (UniProt Q13164); experiment: ERK5 transactivation activators in reporter cells, primary screen, cell-based, HTS (AID 1508626); settings: HeLa Gal4-ERK5 transactivation, 18 h, at 5 µM, stronger effect = higher value;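 note: luciferase driven by Gal4-ERK5 fusion binding five Gal4 sites before minimal TATA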
[2] = biological target: NAD(+) hydrolase SARM1 (Homo sapiens) (UniProt Q6SZW1); experiment: SARM1 TIR NADase inhibitors, cell lysate, NAD-Glo luminescence (AID 1508614;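 active = compound whose remaining NAD level is above about 45 nM, limit read from the data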;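 note: higher remaining NAD means stronger inhibition of SARM1 NADase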); settings: SAM-TIR HEK293T lysate NADase, at 1 µM, stronger effect = higher value
[3] = biological target: ATP-dependent translocase ABCB1 (Homo sapiens) (UniProt P08183); experiment: MDR1 (ABCB1) efflux transporter inhibition, cell-based (AID 377; in the data active = fluorescence slope change above about 50%); settings: MDR1-expressing cells, fluorescent substrate accumulation slope; stronger effect = higher value; concentration not given here
[4] = hESC survival regulators, cell-based (AID 493140; call rule not given here;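 note: cells exposed to compounds for four days before counting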); settings: human embryonic stem cell survival screen; stronger effect = higher value
[5] = liver-stage malaria parasite growth inhibition, primary screen, cell-based, HepG2, luciferase luminescence, HepG2 viability (AID 624349; in the data active = parasite load remaining mostly below about 12%, no sharp cut-off; inactive = mostly above about 10%;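 note: 100% = mean of DMSO negative control wells on the same plate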); settings: P. berghei liver stage in HepG2, luciferase luminescence, concentration not given here; parasite load remaining: stronger effect = lower value; viability: measured here: HepG2 viability without parasites
[6] = polyglutamine-triggered caspase-3 activation inhibitors, cell-based (AID 1583); settings: polyglutamine-induced caspase-3 activation, cell assay; stronger effect = higher value;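 tested at 10 µM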
[7] = suppressors of polyQ aggregation in yeast, 75Q-TubU reporter (AID 1593); settings: Yeast 75Q polyglutamine aggregation reporter
[8] = rescue of polyQ-huntingtin neuronal dysfunction in worms, whole organism, C. elegans mechanosensory neurons, N-terminal huntingtin (AID 1599); settings: touch response, stronger effect = higher value
[9] = inhibitors of mitochondrial cytochrome c release, biochemical, purified mitochondria (AID 1603); settings: stronger effect = lower value;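 note: mouse liver mitochondria challenged with calcium chloride; signal normalized to the plate average as 100%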
[10] = inhibitors of polyQ protein aggregation (AID 1604); settings: polyglutamine-induced protein aggregation inhibition assay; stronger effect = higher value; tested at 2.5 µM
[11] = enhancers of glutamate uptake in motor neurons, MN-1 cell line (AID 1612); settings: MN-1 motor neuron cells, stronger effect = higher value;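 note: tested at 1 µM final; 0% = mean of DMSO vehicle wells on each plate; positive means more glutamate uptake than control and negative means less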
[12] = suppressors of polyglutamine aggregation in yeast, 75Q-TubH (AID 1616); settings: S. cerevisiae 75Q-TubH polyglutamine aggregation suppression; stronger effect = higher value

Sequence of NAD(+) hydrolase SARM1 (Homo sapiens) (Q6SZW1 whole entry, looked up): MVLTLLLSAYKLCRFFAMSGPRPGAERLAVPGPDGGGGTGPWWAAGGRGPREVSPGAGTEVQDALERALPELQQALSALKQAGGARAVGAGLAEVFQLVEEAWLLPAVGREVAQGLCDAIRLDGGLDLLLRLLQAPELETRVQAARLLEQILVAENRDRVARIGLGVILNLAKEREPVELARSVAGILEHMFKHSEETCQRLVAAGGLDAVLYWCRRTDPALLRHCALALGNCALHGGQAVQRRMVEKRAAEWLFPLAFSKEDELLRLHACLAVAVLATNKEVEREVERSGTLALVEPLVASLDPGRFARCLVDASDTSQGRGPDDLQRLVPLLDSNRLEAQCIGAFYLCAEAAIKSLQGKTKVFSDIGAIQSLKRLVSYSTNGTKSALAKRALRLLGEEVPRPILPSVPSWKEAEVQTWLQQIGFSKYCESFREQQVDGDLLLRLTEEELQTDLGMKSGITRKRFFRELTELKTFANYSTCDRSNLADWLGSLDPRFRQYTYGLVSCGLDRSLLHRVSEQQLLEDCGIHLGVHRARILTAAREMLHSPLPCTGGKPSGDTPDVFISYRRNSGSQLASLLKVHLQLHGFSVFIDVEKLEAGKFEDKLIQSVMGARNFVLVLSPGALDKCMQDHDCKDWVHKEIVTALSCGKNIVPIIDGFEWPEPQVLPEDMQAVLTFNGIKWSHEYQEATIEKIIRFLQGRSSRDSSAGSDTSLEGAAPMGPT
Sequence of Mitogen-activated protein kinase 7 (Homo sapiens) (Q13164 whole entry, looked up, the tested form may be a part): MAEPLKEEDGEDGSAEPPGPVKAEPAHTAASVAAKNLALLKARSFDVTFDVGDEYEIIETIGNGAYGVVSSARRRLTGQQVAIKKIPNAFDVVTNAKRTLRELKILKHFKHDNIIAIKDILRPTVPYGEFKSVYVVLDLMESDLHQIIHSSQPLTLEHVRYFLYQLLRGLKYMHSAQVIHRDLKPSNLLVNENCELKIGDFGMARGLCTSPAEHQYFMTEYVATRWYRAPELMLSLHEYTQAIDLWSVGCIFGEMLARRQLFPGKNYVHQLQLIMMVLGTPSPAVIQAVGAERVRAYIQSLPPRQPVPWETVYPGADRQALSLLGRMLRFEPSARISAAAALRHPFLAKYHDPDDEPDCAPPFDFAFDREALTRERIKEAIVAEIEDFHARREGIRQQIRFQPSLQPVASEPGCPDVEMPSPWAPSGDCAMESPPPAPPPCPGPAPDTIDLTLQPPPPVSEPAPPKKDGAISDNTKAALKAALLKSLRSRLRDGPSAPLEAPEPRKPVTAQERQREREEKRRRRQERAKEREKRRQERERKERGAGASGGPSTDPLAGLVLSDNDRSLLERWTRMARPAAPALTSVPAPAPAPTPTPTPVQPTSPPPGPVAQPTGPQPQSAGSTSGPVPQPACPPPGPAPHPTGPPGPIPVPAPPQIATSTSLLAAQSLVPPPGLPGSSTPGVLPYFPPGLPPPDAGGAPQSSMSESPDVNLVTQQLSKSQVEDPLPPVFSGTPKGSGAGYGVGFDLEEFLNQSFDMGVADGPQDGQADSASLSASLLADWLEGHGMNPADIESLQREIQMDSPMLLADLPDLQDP
Sequence of ATP-dependent translocase ABCB1 (Homo sapiens) (P08183 whole entry, looked up): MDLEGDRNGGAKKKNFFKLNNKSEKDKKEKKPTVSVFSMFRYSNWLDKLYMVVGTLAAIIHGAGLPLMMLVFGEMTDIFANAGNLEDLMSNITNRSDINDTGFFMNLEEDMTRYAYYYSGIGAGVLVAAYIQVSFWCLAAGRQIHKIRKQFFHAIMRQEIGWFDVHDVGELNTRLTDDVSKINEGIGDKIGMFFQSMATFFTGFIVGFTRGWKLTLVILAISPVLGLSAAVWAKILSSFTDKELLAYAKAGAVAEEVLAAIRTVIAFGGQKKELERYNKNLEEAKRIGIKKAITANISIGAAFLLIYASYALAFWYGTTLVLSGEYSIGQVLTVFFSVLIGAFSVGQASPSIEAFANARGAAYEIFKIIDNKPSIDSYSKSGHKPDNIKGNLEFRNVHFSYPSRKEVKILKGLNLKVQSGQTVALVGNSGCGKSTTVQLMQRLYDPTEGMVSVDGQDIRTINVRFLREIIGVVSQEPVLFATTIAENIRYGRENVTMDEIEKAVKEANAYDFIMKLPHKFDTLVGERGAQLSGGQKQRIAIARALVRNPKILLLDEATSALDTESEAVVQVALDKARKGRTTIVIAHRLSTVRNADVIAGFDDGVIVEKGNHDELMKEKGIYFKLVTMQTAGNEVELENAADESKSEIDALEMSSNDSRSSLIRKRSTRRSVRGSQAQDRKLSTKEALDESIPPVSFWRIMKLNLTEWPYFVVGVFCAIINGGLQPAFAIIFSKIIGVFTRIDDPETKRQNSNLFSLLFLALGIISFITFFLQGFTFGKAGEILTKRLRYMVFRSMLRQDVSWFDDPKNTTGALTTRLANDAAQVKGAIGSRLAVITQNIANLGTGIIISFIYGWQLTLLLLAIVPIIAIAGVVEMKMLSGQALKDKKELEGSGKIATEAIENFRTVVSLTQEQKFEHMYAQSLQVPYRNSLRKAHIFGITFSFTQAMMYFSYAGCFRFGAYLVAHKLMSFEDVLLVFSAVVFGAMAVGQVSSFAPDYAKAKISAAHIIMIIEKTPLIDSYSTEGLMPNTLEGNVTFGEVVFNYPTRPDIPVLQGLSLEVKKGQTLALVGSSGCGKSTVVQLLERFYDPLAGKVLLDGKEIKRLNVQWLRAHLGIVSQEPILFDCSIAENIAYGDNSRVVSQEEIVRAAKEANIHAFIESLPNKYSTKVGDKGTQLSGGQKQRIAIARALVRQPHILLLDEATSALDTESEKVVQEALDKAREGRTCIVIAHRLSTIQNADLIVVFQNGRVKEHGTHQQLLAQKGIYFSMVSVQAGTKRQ

## CN[C@@H]1[C@@H](O)[C@@H](O[C@@H]2[C@@H](O)[C@H](O[C@H]3O[C@H]([C@@H](C)O)[C@@H](O)[C@H](O)[C@H]3N)[C@@H](N)C[C@H]2N)OC[C@]1(C)O
[1]
  luciferase signal: 52 AU (inactive)

## CC(=O)O[C@@H]1[C@H]2CC[C@H]3[C@@](C)(O)[C@@H]4C[C@H](O)C(C)(C)[C@@]4(O)[C@@H](O)C[C@@]13C[C@@]2(C)O
[1]
  luciferase signal: 32 AU (inactive)

## C[C@@H]1CC[C@@]2(OC1)O[C@H]1[C@@H](O)[C@H]3[C@@H]4CC[C@H]5C[C@@H](O[C@@H]6O[C@H](CO)[C@H](O[C@@H]7O[C@H](CO)[C@@H](O)[C@H](O[C@@H]8OC[C@@H](O)[C@H](O)[C@H]8O)[C@H]7O[C@@H]7O[C@H](CO)[C@H](O)[C@H](O[C@@H]8O[C@H](CO)[C@@H](O)[C@H](O)[C@H]8O)[C@H]7O)[C@H](O)[C@H]6O)[C@H](O)C[C@]5(C)[C@H]4CC[C@]3(C)[C@H]1[C@@H]2C
[1]
  luciferase signal: 48 AU (inactive)

## CCN1C[C@]2(OC(=O)c3ccccc3NC(C)=O)CC[C@H](OC)[C@]34C1[C@H](C[C@H]23)[C@@]1(O)C[C@H](OC)[C@H]2C[C@@H]4[C@]1(O)[C@H]2OC
[1]
  luciferase signal: 84 AU (inactive)

## COc1cc2c(cc1OC)[C@@H]1C(=O)c3ccc4c(c3O[C@@H]1CO2)C[C@H](C(C)C)O4
[1]
  luciferase signal: 152 AU (inactive)

## CC(=O)OC1C[C@@]2(C)[C@H](c3ccoc3)C[C@H]3O[C@]32[C@]2(C)C(=O)C(O)=C3C(C)(C)C(=O)C=C[C@]3(C)C12 (stereo partly specified)
[1]
  luciferase signal: 12 AU (inactive)

## COC1=C[C@]23CCCN2CCc2cc4c(cc2[C@@H]3[C@@H]1O)OCO4
[1]
  luciferase signal: 56 AU (inactive)

## O=c1nc(O)n(Cl)c(=O)n1Cl
[2]
  remaining NAD: 10 nM (inactive)

## CN1[C@H]2C[C@H](OC(=O)[C@H](CO)c3ccccc3)C[C@@H]1[C@@H](O)C2
[1]
  luciferase signal: 56 AU (inactive)

## CN1C2CC(OC(=O)C(CO)c3ccccc3)CC1C(O)C2 (stereo unspecified)
[2]
  remaining NAD: 10 nM (inactive)

## CC[C@@H](C)C(=O)O[C@H]1[C@H](O)[C@H]2[C@@H](CN3C[C@@H](C)CC[C@H]3[C@@]2(C)O)[C@@H]2C[C@]34O[C@]5(O)[C@@H](OC(=O)[C@](C)(O)[C@@H](C)O)CC[C@@]3(C)[C@@H]5[C@@H](OC(C)=O)[C@@H](OC(C)=O)[C@H]4[C@@]21O
[1]
  luciferase signal: 88 AU (inactive)

## C[N+]1([O-])[C@@H]2CC[C@H]1CC(OC(=O)C(CO)c1ccccc1)C2 (stereo partly specified)
[3]
  fluorescence slope change: 74.3% (active)
[4]
  survival: 35.2 (inactive)
[5]
  parasite load remaining: 113% (inactive)
  viability: 87.7%
[2]
  remaining NAD: 10 nM (inactive)

## CC(=O)O[C@H]1C(=O)[C@@]2(C)[C@H]([C@H](OC(=O)c3ccccc3)[C@]3(O)C[C@H](O)C(C)=C1C3(C)C)[C@]1(OC(C)=O)CO[C@@H]1C[C@@H]2O
[1]
  luciferase signal: 136 AU (inactive)

## CN(CC[C@H](N)CC(=O)N[C@H]1C=C[C@H](n2ccc(N)nc2=O)O[C@@H]1C(=O)O)C(=N)N
[1]
  luciferase signal: 80 AU (inactive)

## NC(=O)C[S@@](=O)C(c1ccccc1)c1ccccc1
[2]
  remaining NAD: 10 nM (inactive)

## C=CCNCCCCCCCCCC (tested in a mixture with another compound)
[2]
  remaining NAD: 10 nM (inactive)

## O=C(NN=Cc1ccc([N+](=O)[O-])o1)c1cc([N+](=O)[O-])cc([N+](=O)[O-])c1O
[2]
  remaining NAD: 10 nM (inactive)

## CCN1C[C@]2(COC)[C@H](O)C[C@H](OC)[C@]34C1[C@H]([C@H](OC)[C@H]23)[C@]1(OC(C)=O)[C@H]2[C@@H](OC(=O)c3ccccc3)[C@](O)(C[C@H]24)[C@@H](OC)[C@@H]1O
[2]
  remaining NAD: 10 nM (inactive)
[1]
  luciferase signal: 16 AU (inactive)

## CC(=O)OC1CCC2(C)C(CCC3C2CCC2(C)C(C4=CC(=O)OC4)C(OC(C)=O)CC32O)C1 (stereo unspecified)
[1]
  luciferase signal: 16 AU (inactive)

## C=C[C@H]1CN2CC[C@H]1C[C@H]2[C@H](OC(=O)OCC)c1ccnc2ccc(OC)cc12
[2]
  remaining NAD: 10 nM (inactive)
[1]
  luciferase signal: 28 AU (inactive)

## CC[C@]12C=CCN3CC[C@@]4(c5ccc(OC)cc5N(C)[C@H]4[C@@](O)(C(=O)OC)[C@@H]1OC(C)=O)[C@@H]32
[1]
  luciferase signal: 44 AU (inactive)

## C[C@]12CCC(=O)C[C@@H]1CC[C@@H]1[C@@H]2CC[C@]2(C)C(=O)CC[C@@H]12
[1]
  luciferase signal: 68 AU (inactive)

## CC[C@@H](c1cccc(O)c1)[C@@H](C)CN(C)C
[2]
  remaining NAD: 10 nM (inactive)

## ClC1=C(Cl)C2(Cl)C3C4CC(C5OC45)C3C1(Cl)C2(Cl)Cl (stereo unspecified)
[6]
  inhibition: 8.56%
[7]
  score: 0
[8]
  rescue above control: 3.84
[9]
  cytochrome c release ratio: 1.81
[10]
  inhibition of aggregation: 72.4%
[11]
  glutamate uptake change: -23.9%
[12]
  aggregation suppression score: 0.719
